Screening data from PubChem BioAssay.
An excerpt weighted towards active compounds, which were near 3.8% of everything screened.
Jurkat NFkB inh: inhibitors of induced NF-kB luciferase reporter, primary screen, TCR NF-kB activation inhibitor project, cell-based, luminescence, uHTS; Jurkat, PMA/ionomycin-induced NF-kB luciferase reporter; inhibition, % at 4 µM; 330,000 tested, 0.53% active; in the data active = inhibition above about 50%
Shn3 inh set2: reduction of Shn3 3'UTR firefly luciferase signal, primary screen, Schnurri-3 inhibitor project, cell-based, Clone20 osteoblasts, set 2; Clone20 osteoblast Shn3 3'UTR firefly luciferase, 24 h; inhibition, % at 12.5 µM; 360,000 tested, 0.52% active; AID 588674, 2011;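 active = mean inhibition of at least 75% with every replicate also reaching 75%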
Mdm2-MdmX inh: inhibitors of human Mdm2-MdmX association, primary screen, cell-based, luminescence, split luciferase, SaOS-2, uHTS. SaOS-2 split-luciferase Mdm2/MdmX complementation. inhibition, % at 8 µM. 330,000 tested, 3% active. AID 485346, 2010;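 active = inhibition of at least 50% at 8 µM in the primary screen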
697 NFkB inh: inhibitors of PMA/ionomycin-induced NF-kB reporter, 697 cells, primary screen, B-cell NF-kB inhibitor project, cell-based, luminescence, uHTS | 697 B-cell NF-kB luciferase reporter, 16 h | inhibition, % at 4 µM | 330,000 tested, 0.33% active | AID 435022, 2010; in the data active = inhibition above about 35%
Gli-Sufu antag: Gli-Sufu pathway antagonists, primary screen, luciferase luminescence, Sufu-KO-LIGHT cells, uHTS | inhibition, % at 5 µM | 340,000 tested, 0.74% active | Sufu-KO-LIGHT fibroblasts, Gli luciferase reporter luminescence;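 active = inhibition above about 55%, limit read from the data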
Mdm2-MdmX conf: Mdm2-MdmX complex disruptors, retested hits, confirmation, luminescence, single concentration; shares compounds with Mdm2-MdmX inh; Mdm2-MdmX binding, luminescent assay; inhibition, % at 8 µM; 10,000 tested, 55% active; AID 489028, 2010; in the data active = inhibition above about 40%
FLuc counter: full-length luciferase signal inhibition, confirmation, counter-screen for Mdm2/MdmX interaction inhibitor project, cell-based, single concentration, SaOS-2; shares compounds with Mdm2-MdmX inh; SaOS-2 full-length luciferase counterscreen, luminescence; inhibition, % at 8 µM; 6,200 tested, 77% active; AID 504607, 2011;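 active = mean inhibition at 8 µM reaching about 37%, which flags the compound as non-specific, limit read from the data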;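 also: p53-null SaOS-2 cells with luciferase driven by a doxycycline-inducible promoter; compound on cells about two nights before reading with doxycycline added after day one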
A number is an active result.

`COc1ccccc1CC(Cc1nc2ccccc2[nH]1)c1nc2ccccc2[nH]1` (centres undefined) gave Jurkat NFkB inh inactive, Shn3 inh set2 inactive, Mdm2-MdmX inh inactive, 697 NFkB inh inactive and Gli-Sufu antag inactive.
Screening COCOCCn1cc(CN2CCS(=O)(=O)N(Cc3ccc(-c4ccc(F)nc4)cc3)C(C)C2=O)nn1 (centres undefined) returned Shn3 inh set2 inactive.
`CN1CCN(C(=O)c2ccc(-c3ccc(F)c(F)c3)c3ccoc23)CC1` gave Shn3 inh set2 inactive.
`N=c1n(Cc2ccccc2)c2ccccc2n1CC(O)COc1ccc(Cl)cc1Cl` (centres undefined) gave Jurkat NFkB inh inactive, Shn3 inh set2 92, Mdm2-MdmX inh 100, 697 NFkB inh inactive, Gli-Sufu antag 56, Mdm2-MdmX conf 100 and FLuc counter 61.
`Cc1sc2ncnc(N3CCC(C(=O)Nc4ccc(OC(F)F)c(Cl)c4)CC3)c2c1C` gave Jurkat NFkB inh inactive, Shn3 inh set2 inactive, Mdm2-MdmX inh inactive, 697 NFkB inh inactive and Gli-Sufu antag inactive.
`COc1ccc2[nH]c(=O)c(CN(Cc3cccs3)S(=O)(=O)c3cccc4nsnc34)cc2c1` gave Jurkat NFkB inh inactive, Shn3 inh set2 inactive, Mdm2-MdmX inh 75.1, 697 NFkB inh inactive, Gli-Sufu antag inactive, Mdm2-MdmX conf 76.4 and FLuc counter 44.8.
`O=C(Nc1cccnc1)Nc1ccccc1Cl` gave Jurkat NFkB inh inactive, Shn3 inh set2 inactive, Mdm2-MdmX inh inactive, 697 NFkB inh inactive and Gli-Sufu antag inactive.
`Cc1ccc(C(=O)N/C(=C\c2ccc(-c3cccc([N+](=O)[O-])c3)o2)C(=O)NCCCN(C)C)cc1` gave Jurkat NFkB inh inactive, Shn3 inh set2 inactive, Mdm2-MdmX inh inactive, 697 NFkB inh inactive and Gli-Sufu antag inactive.
CC(NC(=O)C1CCCN1C(=O)OC(C)(C)C)C(=O)OCc1ccccc1 (centres undefined) was read as Shn3 inh set2 inactive.
`C=CCNc1oc(-c2ccc(Cl)cc2)nc1C#N` gave Jurkat NFkB inh inactive, Shn3 inh set2 inactive, Mdm2-MdmX inh 50, 697 NFkB inh inactive, Gli-Sufu antag inactive and Mdm2-MdmX conf inactive.
CCN1C(=NCC(C)C)N[C@@H](c2cccc(C(F)(F)F)c2)C(C(=O)OC)=C1C was read as Jurkat NFkB inh inactive, Shn3 inh set2 inactive, Mdm2-MdmX inh 56.8, 697 NFkB inh inactive, Gli-Sufu antag inactive, Mdm2-MdmX conf inactive and FLuc counter 60.3.
For Cc1c(C(=O)N(C)CCCCN2CCOCC2)oc2c(F)cccc12 the results were Jurkat NFkB inh inactive, Shn3 inh set2 inactive, Mdm2-MdmX inh inactive, 697 NFkB inh inactive and Gli-Sufu antag inactive.
For Cc1ccc(S(=O)(=O)Nc2ccc3c(c2)CC(=O)N([C@H](C)CO)C[C@@H](C)[C@H](CN(C)Cc2ccc(-c4ccccc4)cc2)O3)cc1 the results were Jurkat NFkB inh inactive, Shn3 inh set2 inactive, Mdm2-MdmX inh 82, 697 NFkB inh inactive, Gli-Sufu antag inactive, Mdm2-MdmX conf inactive and FLuc counter 63.
Screening COc1ccc(OC)c(N/C=C/C(=O)c2ccccc2)c1 returned Jurkat NFkB inh inactive, Shn3 inh set2 inactive, Mdm2-MdmX inh 58, 697 NFkB inh inactive, Gli-Sufu antag inactive, Mdm2-MdmX conf 62 and FLuc counter 155.
NC(=O)[C@@H]1CC2(CC(c3cccc(NC(=O)[C@@H]4CCC(=O)N4)c3)=NO2)CN1C(=O)Cc1ccc([N+](=O)[O-])cc1 (some centres undefined) was read as Jurkat NFkB inh inactive, Shn3 inh set2 inactive, Mdm2-MdmX inh inactive, 697 NFkB inh inactive and Gli-Sufu antag inactive.
For COc1ccccc1NC(=S)N=Nc1c(O)[nH]c2ccc(Br)cc12 the results were Jurkat NFkB inh inactive, Shn3 inh set2 inactive, Mdm2-MdmX inh 70.4, 697 NFkB inh inactive, Gli-Sufu antag inactive, Mdm2-MdmX conf 74.7 and FLuc counter 56.6.
